RTF Ca sens act: cardiac RTF calcium sensitivity activators, primary screen, biochemical, IANBD-TnC fluorescence, EC20 calcium | Troponin I, cardiac muscle (Homo sapiens) + Troponin T, cardiac muscle (Homo sapiens) + … | AID 493008, 2010 | activation, % at 7.2 µM | actives 0.24% (n = 340,000) | IANBD-labeled TnC RTF fluorescence at EC20 calcium; 0% EC20 calcium, 100% full calcium;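 active = activation above the mean over all tested compounds plus 3 SD, cut at about 30% in these data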;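 also: rise in fluorescence read as greater calcium sensitivity of cardiac thin filaments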
LANA DNA inh: inhibitors of KSHV C-LANA binding to DNA, primary screen, biochemical, fluorescence polarization, FAM-LBS DNA, MBP-C-LANA, single point; actives 0.078% (n = 340,000); AID 504423, 2011; inhibition, % at 9 µM; Kaposi's sarcoma herpesvirus LANA C-terminal domain (residues 932-1162) DNA binding;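 active = highest replicate inhibition at or above 60% at 9 µM, even if other replicates fall short; inactive = all replicates below 60% inhibition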
Keap1-Nrf2 PPI: Keap1-Nrf2 protein-protein interaction inhibitors, primary screen, biochemical, fluorescence polarization, single point; inhibition, % at 9.4 µM; Kelch-like ECH-associated protein 1 (Homo sapiens), Q14145; actives 0.15% (n = 340,000); Keap1 Kelch-Nrf2 peptide fluorescence polarization, 1536-well; in the data active = inhibition above about 12%;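 also: human Keap1 Kelch domain with fluorescein labeled Nrf2 9mer peptide probe; higher means more block of Keap1 binding to Nrf2 peptide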
RTF Ca sens inh: cardiac RTF calcium sensitivity inhibitors, primary screen, biochemical, IANBD-TnC fluorescence, EC70 calcium; IANBD-labeled cardiac RTF, Ca2+ fluorescence; actives 0.12% (n = 340,000); AID 493244, 2011; inhibition, % at 7.15 µM;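 active = inhibition above the mean inhibition of all tested compounds plus 3 SD, cut at about 17% in these data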;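 also: assay run at fixed EC70 calcium of 1.6 mM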
LANA-H2A inh: blockers of LANA interaction with H2A/H2B – biochemical, FP readout, HTS, primary screen; actives 0.6% (n = 320,000); cell-free LANA-H2A/H2B peptide, fluorescence polarization; inhibition, % (no concentration beside the values); Protein LANA1 (Human herpesvirus 8 type P (isolate GK18)), Q9QR71; in the data active = inhibition mostly above about 10%, no sharp cut-off; inactive = mostly below about 6.7%
Target sequence (Q9QR71 whole entry, looked up): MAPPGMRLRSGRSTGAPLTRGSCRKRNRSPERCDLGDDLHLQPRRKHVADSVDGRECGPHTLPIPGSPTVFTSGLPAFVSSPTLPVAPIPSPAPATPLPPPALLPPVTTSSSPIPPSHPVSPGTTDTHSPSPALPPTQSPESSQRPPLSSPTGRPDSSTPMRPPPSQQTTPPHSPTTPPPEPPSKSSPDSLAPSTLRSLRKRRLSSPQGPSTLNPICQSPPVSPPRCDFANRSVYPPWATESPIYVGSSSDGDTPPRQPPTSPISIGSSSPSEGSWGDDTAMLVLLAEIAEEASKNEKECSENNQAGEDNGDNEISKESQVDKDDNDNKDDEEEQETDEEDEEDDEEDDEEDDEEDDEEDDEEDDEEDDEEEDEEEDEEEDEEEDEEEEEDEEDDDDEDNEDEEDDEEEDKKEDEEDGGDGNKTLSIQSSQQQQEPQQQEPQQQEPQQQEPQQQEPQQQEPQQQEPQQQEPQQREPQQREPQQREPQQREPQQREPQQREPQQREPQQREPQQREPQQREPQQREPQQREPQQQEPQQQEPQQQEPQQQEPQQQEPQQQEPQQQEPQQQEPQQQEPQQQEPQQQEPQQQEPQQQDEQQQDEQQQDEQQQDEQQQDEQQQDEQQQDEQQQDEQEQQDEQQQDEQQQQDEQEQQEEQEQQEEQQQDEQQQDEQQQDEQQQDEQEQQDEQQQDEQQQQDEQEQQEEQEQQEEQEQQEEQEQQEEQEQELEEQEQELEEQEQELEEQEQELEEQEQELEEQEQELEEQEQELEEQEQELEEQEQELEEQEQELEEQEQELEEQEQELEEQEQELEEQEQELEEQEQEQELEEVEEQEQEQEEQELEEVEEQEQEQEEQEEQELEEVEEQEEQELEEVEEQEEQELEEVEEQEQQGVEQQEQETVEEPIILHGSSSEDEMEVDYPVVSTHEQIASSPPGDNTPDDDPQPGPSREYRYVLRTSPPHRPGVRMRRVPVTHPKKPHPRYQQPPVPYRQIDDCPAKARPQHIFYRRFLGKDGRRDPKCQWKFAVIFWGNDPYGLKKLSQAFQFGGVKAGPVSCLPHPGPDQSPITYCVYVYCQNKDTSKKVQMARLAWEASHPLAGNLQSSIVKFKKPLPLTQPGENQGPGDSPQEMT
Each line names hits and unclear results; the compound was inactive in the other large screens. Compounds with a hit are over-represented: about 0.98% of the library has one in this group of screens.

Cc1onc(-c2ccccc2)c1C(=O)NCc1ccc(Cl)cc1	none
CC(=O)c1sc(NC(=O)c2oc3ccc(F)cc3c2C)nc1C	none
COc1cccc(CSCC(=O)NCCc2ccccc2)c1OC	none
COc1ccc(N2CCN(CCNC(=O)CCCn3c(=O)[nH]c4cc(Cl)ccc4c3=O)CC2)cc1	LANA-H2A inh 19
CCN1C(=O)N(C)C(N(O)C(=O)NC)C1(C)C (stereo not given)	none
CC(C)=CCC/C(C)=C/CC/C(C)=N/O	LANA-H2A inh 12
COc1ccc(CNC(=O)CN(c2ccc(C(C)C)cc2)S(=O)(=O)c2c(C)noc2C)cc1	LANA-H2A inh 14
COCc1nnc(NC(=O)CCN2C(=O)c3ccccc3C2=O)s1	LANA-H2A inh 16
O=C(c1cccc(C(F)(F)F)c1)c1c[nH]c(C(=O)NCC2CCCO2)c1 (stereo not given)	LANA-H2A inh active
O=C(C1CCN(S(=O)(=O)c2cnc[nH]2)CC1)N1CCN(c2ncccn2)CC1	LANA-H2A inh 17
CC[C@@]1(C(=O)OC)N[C@H](CN(C)C(=O)C2CCCCC2)[C@@H]2C(=O)N(C)C(=O)[C@@H]21	LANA-H2A inh active
NC(=O)c1cnn(-c2ccc3ccccc3c2)c1N	none
CCCCOC(=O)CSc1nc2c(c(=O)[nH]c(=O)n2C)n1C/C=C(\C)Cl	LANA-H2A inh 12
CCOc1ccc(OCC)c(NC(=O)CN2CCN(CC(=O)NC(C)C)CC2)c1	LANA-H2A inh 14
C[C@@H]1NC(=O)c2cc([N+](=O)[O-])cc(I)c2NCC[C@@H](C(N)=O)NC(=O)[C@H](CC(N)=O)NC1=O	LANA-H2A inh 18
CC(C)(C)c1ccc(Cn2c(=O)cnc3ccccc32)cc1	LANA-H2A inh 17
C=CCn1c(SCC(=O)Nc2ccc(-c3nc4ccc(C)cc4s3)cc2)nnc1-c1ccccc1	LANA-H2A inh 159
CN(C)c1ccc2nc3c(=O)[nH]c(=O)nc-3n(CC(O)C(O)C(O)CO)c2c1 (stereo not given)	RTF Ca sens act 124.8, LANA-H2A inh 30.4
CCOC(=O)c1cc(-c2cccc([N+](=O)[O-])c2)on1	none
CCN(CC)c1ccc2cc(C(C)=O)c(=O)oc2c1	RTF Ca sens act 152.7
Cc1ccc(N(CCC#N)C(=O)COC(=O)c2cc(C)oc2C)cc1	none
CC1Sc2ccc(S(=O)(=O)CCC(=O)N3CCN(c4cccc(Cl)c4)CC3)cc2NC1=O (stereo not given)	LANA-H2A inh 30
CC(C)(C)C(=O)N1CCN(c2ncccc2C(F)(F)F)CC1	none
O=C(CN1CCN(Cc2ccccc2)CC1)N/N=C\C=C/c1ccco1	LANA-H2A inh 12
COc1cc(/C=C/C(=O)O)ccc1O	none
CN(C)c1ccc(/C=C/c2ccc3ccccc3n2)cc1	RTF Ca sens act 42.4
C#CCSc1nnc(-c2ccc(OC)cc2)o1	none
Cc1ccc2nc(SCC(=O)NCc3ccc4c(c3)OCO4)nc(=O)n2c1	none
O=C(Cn1c(=O)cnc2ccccc21)Nc1cccc(S(=O)(=O)N2CCOCC2)c1	LANA-H2A inh 26
COc1cc(NCCCNC(C)C)c2nccc(C)c2c1	none (no result: LANA-H2A inh)
COc1ccc(/C=C/C(=O)NC(=S)Nc2ccccn2)cc1	none
Cc1ccc(S(=O)(=O)NC(C(=O)OCC(=O)NC2CCS(=O)(=O)C2)C(C)C)cc1 (stereo not given)	none
O=[n+]1c2c(n([O-])c3cc(F)c(N4CCCC4)cc31)CCC2	RTF Ca sens act 53
CCOc1ccccc1Cn1c(=O)sc2ccccc21	LANA-H2A inh 37.1
CN(CC(=O)OCC(=O)NCc1ccccc1)S(=O)(=O)c1ccc(F)cc1	LANA-H2A inh active
O=C(Nc1nc(-c2ccccc2)cs1)C1c2ccccc2Oc2ccccc21	LANA-H2A inh 46
Cc1ccc(C(=O)NC2CCCc3ccccc32)cc1[N+](=O)[O-] (stereo not given)	Keap1-Nrf2 PPI inconclusive
Cn1cc(/C=C2\SC(=S)N(NC(=O)c3cccc(Cl)c3)C2=O)c2ccccc21	RTF Ca sens act 45.0 (no result: LANA-H2A inh)
COc1ccc(C2=NN(C(=O)c3ccco3)C(c3cc4ccccc4nc3Cl)C2)cc1 (stereo not given)	none (no result: RTF Ca sens act, LANA DNA inh, Keap1-Nrf2 PPI, RTF Ca sens inh)
O=C1N=C(N2CCOCC2)S/C1=C/c1ccc(-c2ccccc2Cl)o1	none
COc1ccc(S(=O)(=O)N2CCCCC2)cc1NC(=O)CSc1nnc(C2CC2)n1C	none
O=C(O)CCCCCCCCCCCNC(=O)NC12CC3CC(CC(C3)C1)C2	none
Nc1cnccc1C(=O)O	RTF Ca sens act 39
CCCNC(=O)c1oc2ccc3c(c2c1C)C(O)CC(C)(C)O3 (stereo not given)	none
CC(=O)Oc1c(-c2ccc(Br)o2)oc2ccccc2c1=O	none
CCN1/C(=C/c2ccc3cc(C)ccc3[n+]2CC)Sc2cc(C)ccc21	RTF Ca sens act 51 (no result: LANA-H2A inh)
O=C(Nc1nc(-c2ccncc2)cs1)C1c2ccccc2Oc2ccccc21	none
C=CCN(CC=C)C(=O)Nc1ccc2nc(C)sc2c1	none
COc1cccc(C(C(=O)NC2CCCC2)N(C(=O)c2csnn2)C2CC2)c1 (stereo not given)	none
CCN1CCN(S(=O)(=O)c2ccc(S(=O)(=O)NC3CC3)cc2)CC1	none
C=CC[C@H](CC(=O)N[C@H](CO)Cc1ccccc1)C(=O)N[C@@H](COC(=O)[C@@H](CC=C)CC(=O)OC(C)(C)C)Cc1c[nH]c2ccccc12	LANA-H2A inh 19
NNc1ccc(Cl)c(C(=O)O)c1	LANA-H2A inh 63
Cc1ccc(S(=O)(=O)Oc2ccccc2/C=N/NC(N)=S)cc1	none
COc1ccc(C2CC(=O)Oc3cc(O)ccc32)cc1 (stereo not given)	none (no result: LANA-H2A inh)
CC1(C)CC(=O)C(C(C#Cc2ccccc2)C2=C(O)CC(C)(C)CC2=O)=C(O)C1	LANA-H2A inh 17
O=C1CSC(=S)N1/N=C/c1cc(Br)c(O)c(Br)c1	RTF Ca sens act 56
CCOc1ccc(C)cc1S(=O)(=O)n1cnc2ccccc21	none
O=C1NC(=S)S/C1=C\c1ccc(SCc2ccco2)o1	LANA DNA inh 99, Keap1-Nrf2 PPI 21, RTF Ca sens inh 50
COc1ccc2oc(C(=O)N3CCN(C(=O)c4ccco4)CC3)c(C)c2c1	LANA-H2A inh 20
C=CCn1c(SCC(=O)c2c(N)n(C)c(=O)n(C)c2=O)nc2sc(C)c(C)c2c1=O	LANA-H2A inh 110.9
O=C(CCSCc1ccc(Cl)cc1)NCc1cccs1	RTF Ca sens inh 18
CCOC(=O)CSc1nc(N2CCOCC2)c2c(c1C#N)CC(C)(C)OC2	none
CC(C)NC(=O)c1ccc(NC(=O)CC2SC(N3CCCC3)=NC2=O)cc1 (stereo not given)	LANA-H2A inh active

Assay outcomes deposited in PubChem by several laboratories.
